According to publication PMC4336329 (PLoS ONE, 2015):
Out of some 310,000 compounds screened, about 14,000 (4.5%) showed an effect of 50% or more. The effect is printed as a negative number. This excerpt belongs to a sample that is enriched for strong results.

target: human ether-à-go-go-related gene (hERG) potassium channel (human, UniProt Q12809); test: primary screen, population patch clamp on CHO cells stably expressing hERG; higher = less effect of the substance
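Also: peak tail current of the secondary pulse compared with the same well before compound.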

Sequence of human ether-à-go-go-related gene (hERG) potassium channel (Q12809 whole entry, looked up): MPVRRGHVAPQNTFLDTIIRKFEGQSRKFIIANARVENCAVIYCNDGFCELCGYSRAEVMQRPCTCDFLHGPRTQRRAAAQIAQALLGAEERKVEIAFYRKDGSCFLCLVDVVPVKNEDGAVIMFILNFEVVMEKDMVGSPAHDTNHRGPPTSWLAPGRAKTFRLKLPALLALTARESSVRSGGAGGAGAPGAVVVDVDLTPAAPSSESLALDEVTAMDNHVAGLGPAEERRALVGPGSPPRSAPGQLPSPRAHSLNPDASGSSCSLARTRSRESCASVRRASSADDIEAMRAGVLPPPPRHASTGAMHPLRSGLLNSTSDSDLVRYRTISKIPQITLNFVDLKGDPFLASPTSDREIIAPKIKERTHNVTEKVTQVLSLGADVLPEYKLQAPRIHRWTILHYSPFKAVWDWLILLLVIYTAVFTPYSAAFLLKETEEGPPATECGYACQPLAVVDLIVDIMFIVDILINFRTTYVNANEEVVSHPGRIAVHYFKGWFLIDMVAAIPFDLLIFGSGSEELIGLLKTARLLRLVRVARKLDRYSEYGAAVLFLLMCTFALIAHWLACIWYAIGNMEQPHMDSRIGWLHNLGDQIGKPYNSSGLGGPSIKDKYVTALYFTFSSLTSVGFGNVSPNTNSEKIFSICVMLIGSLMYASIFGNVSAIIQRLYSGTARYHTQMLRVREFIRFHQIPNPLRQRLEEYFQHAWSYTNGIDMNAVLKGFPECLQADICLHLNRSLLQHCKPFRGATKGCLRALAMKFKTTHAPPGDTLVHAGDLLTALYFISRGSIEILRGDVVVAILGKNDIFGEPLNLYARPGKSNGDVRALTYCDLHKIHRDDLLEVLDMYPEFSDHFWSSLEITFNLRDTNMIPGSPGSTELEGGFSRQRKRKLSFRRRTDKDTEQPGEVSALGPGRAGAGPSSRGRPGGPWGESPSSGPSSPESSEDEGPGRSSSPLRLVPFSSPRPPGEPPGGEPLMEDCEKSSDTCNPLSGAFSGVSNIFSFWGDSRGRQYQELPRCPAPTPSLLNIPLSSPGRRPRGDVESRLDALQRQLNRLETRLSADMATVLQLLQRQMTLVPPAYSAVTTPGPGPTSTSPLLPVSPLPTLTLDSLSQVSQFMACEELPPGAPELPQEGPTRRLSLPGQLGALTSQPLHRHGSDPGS

Structure (SMILES) | hERG current change (%, negative = inhibition) at 10uM [%]
O=C(O)CCC(=O)Nc1cc(C(F)(F)F)cc(C(F)(F)F)c1 | 15.1
O=C(NCCN1CCOCC1)c1ccccc1[N+](=O)[O-] | 1.06
CCOc1ccc(S(=O)(=O)n2cc(-c3ccccc3)c(N)n2)cc1 | 5.5
CCOC(=O)C1(CCc2ccccc2)CCN(C(=O)CCc2cnccn2)CC1 | -66.5
COc1ccc(NC(=S)N(CCO)Cc2cc3c(C)cc(C)cc3[nH]c2=O)cc1 | -48.8
CC(=O)c1ccc2c3c(cccc13)CC2 | 2.96
O=C1CC(c2ccccc2)CC(O)=C1C=NCCN1CCN(C(=O)Nc2ccccc2)CC1 (stereo not shown) | -64.4
Cc1[nH]oc(=O)c1N=Nc1ccc2[nH]c(=O)[nH]c2c1 | 7.93
COC(=O)CN1C(c2ccc(Cl)cc2)=Nc2ccc(Cl)cc2C1c1ccccc1 (stereo not shown) | -17.7
O=C(N/C(=C/c1ccc([N+](=O)[O-])cc1)C(=O)N1CCOCC1)c1ccco1 | -70.1
Br.CCN(CC)CCn1c(=N)n(CC(=O)c2ccc(Br)s2)c2ccccc21 | -76.9
Oc1ccc2ccccc2c1CN1CCOCC1 | -6.06
Cc1cc(C)nc(SCCCNCc2ccccc2)n1.Cl | -3.19
CCC(=O)Nc1nc2ccccc2n1CCN(CC)CC | -14.1
O=C(c1cccs1)c1coc2ccc(O)c(CN3CCOCC3)c12 | -69.1
Cc1ccc(N(C(=O)c2snc(C(N)=O)c2N)C(C(=O)NCC2CCCO2)c2ccc(C)o2)c(C)c1 (stereo not shown) | -40.9
O=C(CCN1C(=O)c2ccccc2C1=O)N1CCC(c2ccccc2)C1 (stereo not shown) | -43
O=C(c1sc2ccccc2c1Cl)N1CCN(c2ncccn2)CC1 | -9.78
Cc1ccc(CN2CCSc3ccc(C(=O)NC4CCN(Cc5ccccc5)CC4)cc32)cc1 | 8.21
CC(C)CC12CN3CCN(CC(C3)C1O)C2 (stereo not shown) | -1.15
CN1CCN(Cc2nc3ccccc3n2C)CC1CCO (stereo not shown) | 3.83
O=C(Nc1ccccc1N1CCOCC1)c1ccc(N2CCOCC2)c([N+](=O)[O-])c1 | -20.7
N=c1c(S(=O)(=O)c2ccccc2)cc2c(=O)n3ccccc3nc2n1CCCN1CCOCC1 | -65.9
Cc1ccn2c(CNCC3OCCc4ccccc43)c(C(=O)N3CCCCCC3)nc2c1 (stereo not shown) | -62.9
CCOC(=O)C1(Cc2ccccc2)CCCN(CCCn2cccn2)C1 (stereo not shown) | -14.2
CCN(C(=O)c1cc2c(=O)n3ccccc3nc2n1C)C1CCCCC1 | 6.65
COc1cc(CNn2c(C)n[nH]c2=S)cc(Cl)c1OCc1ccc(F)cc1 | 14.4
Nc1nc2ccccc2n1CCOc1ccc(Br)cc1 | -61.2

Structure (SMILES) | hERG current change (%, negative = inhibition) at 10uM [%]
O=C(Nc1ccnn1C1CCN(C2CCCC2)CC1)c1ccccc1 | 1.61
Cc1cc(C)nc(NC(=O)Cc2ccc(Cl)cc2)c1 | -5.94
COc1ccc(CNc2nc3ccccc3n2C(C)C)cc1 | -18.7
CCCCN(CC)CCNC(=S)Nc1ccc2nc(N3CCN(C)CC3)cc(C)c2c1 | -0.781
COc1ccccc1C(=O)Nn1c(-c2cccs2)nc2ccccc2c1=O | -2.66
CCN(c1ccccc1)S(=O)(=O)c1ccc(OC)c(NC(=O)CCc2nc3ccccc3c(=O)[nH]2)c1 | -51.2
CC1CCCN(CCCNC(=O)c2ccc(CS(=O)(=O)c3c(Cl)cccc3Cl)o2)C1 (stereo not shown) | -44.8
COc1ccc(Cl)cc1NC(=S)NCc1cccnc1 | -15.3
Cc1cc(C)c2cc(C(=O)Nc3ccc4c(c3)OCO4)[nH]c2c1 | 16.2
CCN(CC)S(=O)(=O)c1ccc(NC(=O)CCN2C(=O)C3CC=CCC3C2=O)cc1 (stereo not shown) | -30
Clc1ccc(Cn2nnc(-c3ccc(N4CCOCC4)cc3)n2)cc1 | 4.16
COc1ccc(C(CNC(=O)c2oc3ccc(C)cc3c2C)N2CCCCC2)cc1 (stereo not shown) | 6.26
Cc1ccccc1NC(=O)Cc1nc(-c2c[nH]c(C(=O)N3CCCC3)c2)cs1 | 4.63
O=C(NC1CCCCC1)C(c1cccs1)N(CC1CCCO1)C(=O)c1csnn1 (stereo not shown) | -16.1
CCOC(=O)N1C2=NC(C(=O)OC)=C(C(=O)OC)[C@@H]3N(C)c4ccc(OC)cc4[C@]23C[C@H]1C(=O)OC | 6.52
Cc1sc2ncnc(Nc3ccccc3)c2c1C | 2.79
COC(=O)c1ccsc1NC(=O)CS(=O)(=O)c1ccccc1 | -10.1
O=C1CC(c2ccccc2)CC(O)=C1C=NC1CCCCCC1 (stereo not shown) | 6.58
COc1ccc(C(=O)COc2ccc3c(C)cc(=O)oc3c2)cc1 | 11.1
CCn1c(COc2ccc(Cl)cc2)nnc1SCc1ccc(C#N)cc1 | -70.5
COc1ccc(/C(O)=C2/C(=O)C(=O)N(CCCN3CCOCC3)C2c2ccc(C(C)C)cc2)cc1 (stereo not shown) | 24.6
O=C(C1=C[C@H](c2ccccc2)C[C@H](OCCCCO)O1)N1CCN(Cc2ccc3c(c2)OCO3)CC1 | -41.8
CCc1ccc(C(=O)CC2(O)C(=O)N(CN3CCOCC3)c3ccccc32)cc1 (stereo not shown) | 7.69
Cc1ccccc1CN1CCNCC1.Cl | 14
COc1ccc(N2CCN(C(=O)CNC(=O)c3cccs3)CC2)cc1 | 10.9
CCN(CC)CCn1c(NC(=O)c2ccc(Cl)cc2)nc2ccccc21 | -31.5
Cc1c(S(=O)(=O)N2CCCC(C)C2)c(=O)n(C)c(=O)n1C (stereo not shown) | -2.74
